Shown is part of a subset that was picked to be rich in hits.
Chlamy TAG = increases triacylglycerol in Chlamydomonas reinhardtii | 0.84% of 44,000 active | AID 1159537 | Chlamydomonas reinhardtii TAG, Nile Red fluorescence, 72 h | calls only at 10 µM (by protocol); call rule not given here;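 also: hits raise Nile Red signal meaning more stored TAG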
* marks the source's active call; other numbers are inactive results; i = inactive; + = active, no number.

SMILES	Chlamy TAG
CCOc1ccc(OCCOCCN2CCN(C)CC2)cc1	i
O=[N+]([O-])c1cccc(CN2CCN(C3CCCC3)CC2)c1	i
O=C(O)c1ccc(NC(=O)c2ccc([N+](=O)[O-])cc2)cc1	i
O=[N+]([O-])c1ccc(S(=O)(=O)N2CCN(Cc3cc(Br)ccc3O)CC2)cc1	i
c1ccc(N2CCN(CC3CCCCC3)CC2)cc1	+
O=[N+]([O-])c1ccc(C(O)CN2CCN(Cc3ccccc3)CC2)cc1 (stereo not given)	+
Cc1ccc(S(=O)(=O)Nc2ccc(C(=O)CC(=O)Nc3ccccc3)cc2)cc1	i
NC1=NNC(c2ccccc2)=CS1	i
Cc1ccc(C(C)C)cc1OCCCN1CCNCC1	i
COc1cc(CN(C)CCN(C)C)cc(OC)c1	i
COCC(C)NC(=O)c1ccc(Cl)cc1[N+](=O)[O-] (stereo not given)	i
Cc1ccccc1OCC(=O)Nc1ccccc1[N+](=O)[O-]	i
C1=CC2CC1CC2CN1CCN(C2CCC(c3ccccc3)CC2)CC1 (stereo not given)	+
O=C(NN1CCOCC1)c1cccs1	i
CC(=O)Nc1ccc(OCC(=O)Nc2cc(Cl)cc(Cl)c2)cc1	+
Clc1cccc(N2CCN(Cc3cccs3)CC2)c1	i
Cc1ccc(C(=O)NCC(O)c2ccccc2)cc1 (stereo not given)	i
CCOc1ccccc1C(=O)NC(C)C1CC2CCC1C2 (stereo not given)	i
O=C(COc1ccccc1)N1CCN(C(=O)c2ccc(F)cc2)CC1	i
CCN1CCN(C2CCC(c3ccccc3)CC2)CC1 (stereo not given)	+
COc1c(F)c(F)c(-c2csc(NC(C)=O)n2)c(F)c1F	i
O=C(CN1CCCCC1)Nc1ncc(Cc2ccc(Br)cc2)s1	+
c1ccc(N2CCN(c3ncnc4sc5c(c34)CCC5)CC2)cc1	i
CC(C(=O)NC1CCCCCC1)N(c1ccccc1)S(C)(=O)=O (stereo not given)	i
C=CCc1cccc(C)c1OCCCN1CCCC1	i
SMILES	Chlamy TAG
COc1ccccc1OCCOc1cc(C)ccc1C	i
C=CCN(CC=C)C(=O)c1ccc2snnc2c1	i
CCOc1cc(CN2CCN(c3ccc(F)cc3)CC2)ccc1OC	i
Cc1ccc(C)c(OCc2nc(-c3ccccn3)no2)c1	i
O=C(NCc1ccc2c(c1)OCO2)C1CCCC1	i
CS(=O)(=O)c1ncc(-c2ccccc2)cn1	i
C=CCc1cc(C)ccc1OCCN1CCN(C)CC1	i
COc1ccc(-c2nc(-c3ccccc3Cl)no2)cc1[N+](=O)[O-]	i
CC(C)(Oc1ccc(Cl)cc1)C(=O)Nc1ccc(Br)cc1F	+
CN1CCC(N(C)Cc2cc(F)ccc2F)CC1	i
CCC(C)NC(=O)C1CC(=O)N(c2ccc(F)cc2)C1 (stereo not given)	i
CCOc1ccc(C(=O)Nc2cccc([N+](=O)[O-])c2)cc1Cl	i
Cc1c(NC(=O)c2c(F)c(F)c(F)c(F)c2F)c(=O)n(-c2ccccc2)n1C	+
C/C(=C\c1ccccc1)CN(C)CCN(C)C	+
C=CCc1cccc(C)c1OCCCN1CCN(C)CC1	+
CCC(C)c1ccc(OCCCCN2CCN(C)CC2)cc1 (stereo not given)	i
Nc1nc[n+](CC(O)CO)c2nc(NCCO)[nH]c12 (stereo not given)	i
CCc1cc2c(=O)c(-c3cnn(-c4ccccc4)c3)coc2cc1O	i
OCC1CCCN(Cc2ccc3c(c2)Cc2ccccc2-3)C1 (stereo not given)	i
OCCN1CCN(C/C=C/c2ccccc2)CC1	i
Cc1ccc(C(=O)Nc2ccccc2C(=O)NC(C)C)cc1[N+](=O)[O-]	+
CC(=O)N(C1=C(N(C)C)C(=O)c2ccccc2C1=O)c1cccc(Cl)c1	i
Cc1cccc(NC(=O)CN(c2cccc([N+](=O)[O-])c2)S(=O)(=O)c2ccccc2)c1C	i
Cc1ccc(OCCn2ccnc2)c(Cl)c1	i
OC(COc1ccc(Cl)cc1Cl)CN1CCc2ccccc2C1 (stereo not given)	i
SMILES	Chlamy TAG
CC1(C)Oc2ccc(NC(=O)Cc3ccc(F)cc3)cc2O1	i
Cc1ccc(C(=O)c2ccc(Cl)cc2)cc1[N+](=O)[O-]	i
Cc1ccc(C(=O)Nc2ccc3nc(SCC(=O)N4CCCC4)sc3c2)cc1	i
Clc1ccc(OCCOCCN2CCOCC2)c(Br)c1	+
CC(=O)N(C)c1ccc(OCC(O)Cn2c3ccccc3c3ccccc32)cc1 (stereo not given)	i
CN(CC(O)COc1ccc(F)cc1)C1CCCCC1 (stereo not given)	+
NC(=O)c1ccc(NC(=O)c2cc(Br)ccc2Cl)cc1	i
CC(=O)N(C)c1ccc(NC(=O)Cc2ccc(Br)cc2)cc1	i
Cc1ccccc1OCCCN1CCOCC1	i
CN1CCC(N(C)Cc2ccc(Cl)c(Cl)c2)CC1	i
COc1ccc(Cl)cc1NC(=O)C(C)(C)Oc1ccc(Cl)cc1	i
COc1ccccc1CN1CCN(Cc2ccc3c(c2)OCO3)CC1	i
CCOc1ccc(C2=CSC3=NCCN23)cc1	+
CN1CCN(Cc2cccc(Oc3ccccc3)c2)CC1	+
CCc1ccc(CN2CCSCC2)cc1	i
O=C(NC1CCN(Cc2ccccc2)CC1)c1sc2ccccc2c1Cl	i
O=C1CC(Nc2ccc(Br)cc2)C(=O)N1c1cccc(Cl)c1 (stereo not given)	i
Clc1ccc(CN2CCC(N3CCCCCC3)CC2)cc1	i
O=C(COc1ccc(Cl)cc1)Nc1ccc(Br)cc1	i
O=C(NCCC1=CCCCC1)C1CCN(C(=O)c2ccc(Cl)cc2Cl)CC1	i
CC1CCC(N2CCN(c3ccccc3)CC2)C1 (stereo not given)	+
N#CN=C(N)CSc1nc2c(cc1C#N)CCCC2	i
COc1ccc(N2CCN(Cc3cccnc3)CC2)cc1	i
CCC(C)c1ccc(OCC(=O)Nc2cccc(C(=O)O)c2)cc1 (stereo not given)	i
O=C(NC1CCN(Cc2ccccc2)CC1)c1ccccc1Br	i
SMILES	Chlamy TAG
O=C(CN1CCCCC1)NCC12CC3CC(CC(C3)C1)C2	+
COc1ccc(-c2nc3c4c5c(sc4ncn3n2)CCCC5)cc1	i
CC(C)Oc1ccc(C(O)=C2C(=O)C(=O)N(CCCN(C)C)C2c2ccco2)cc1 (stereo not given)	i
CC1CCc2c(sc(NC(=O)c3ccccc3[N+](=O)[O-])c2C(N)=O)C1 (stereo not given)	i
O=C(Nc1nc2c(s1)CCCC2)c1cccc(Cl)c1	i
Cc1cc(N2CCOCC2)nc(NCc2ccccc2)n1	i
CCN1CCN(Cc2ccc(N(CC)CC)cc2)CC1	+
Clc1ccc(N2CCN(Cc3cccs3)CC2)cc1	i
CCc1ccccc1NS(=O)(=O)c1ccc(OC)cc1	i
O=C1CCCC2=C1C(c1cccc([N+](=O)[O-])c1)N(C(=O)c1ccccc1)c1ccccc1N2 (stereo not given)	i
CN1CCCN(Cc2ccco2)CC1	i
Cc1ccc(NC(=O)C2=C(O)CCn3c2nc2ccccc23)c([N+](=O)[O-])c1	i
CC1(C)CC(n2c(NN)nc3c(c2=O)C2(CCCCC2)Cc2ccccc2-3)CCO1 (stereo not given)	i
Cc1cc(C(=O)N2CCOCC2)cs1	i
COc1ccccc1CC(=O)NC12CC3CC(CC(C3)C1)C2	i
C#CCOc1ccc(C=O)cc1OCC	i
COc1ccc(C(O)Cn2c(=N)n(CCN3CCCCC3)c3ccccc32)cc1 (stereo not given)	i
O=C(Cc1cccs1)Nc1ccccc1-c1ccccc1	i
CC(=NCCN1CCNCC1)c1c(C)[nH]n(-c2ccc([N+](=O)[O-])cc2)c1=O	i
Cc1cc(C(=O)N2CCN(c3cccc(C)c3C)CC2)ccc1[N+](=O)[O-]	i
Cc1ccc(OCCN(C)C)c(Br)c1	i

Screening results deposited in PubChem BioAssay by DiRusso Lab, Biochemistry Department, University of Nebraska.
